# Bioassay records as filed in PubChem BioAssay.
# LYPLA1 counter = counter-screen for PME1 inhibitors: inhibitors of human LYPLA1; AID 2174; actives 0.16% (n = 320,000); inhibition, % at 5.9 µM; O75608; recombinant LYPLA1, FP-Rh probe fluorescence polarization;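 active means inhibition above the mean of all tested compounds plus 3 SD, set per campaign, cut at about 14% in these data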;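 further: inhibitors block serine hydrolase probe labeling of LYPLA1 so polarization falls; 0% = enzyme with DMSO and 100% = wells lacking LYPLA1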
# Target sequence (O75608 whole entry, looked up): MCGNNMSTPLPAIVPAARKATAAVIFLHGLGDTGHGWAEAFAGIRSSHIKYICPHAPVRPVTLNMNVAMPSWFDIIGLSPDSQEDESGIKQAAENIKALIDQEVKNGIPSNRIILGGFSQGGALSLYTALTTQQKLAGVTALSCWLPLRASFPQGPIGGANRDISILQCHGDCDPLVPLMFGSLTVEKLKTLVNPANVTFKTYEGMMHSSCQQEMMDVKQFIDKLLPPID
# GSTO1 inh = blocks human GSTO1 in RBBP9 counter-screen; P78417; recombinant GSTO1, activity-based probe fluorescence polarization; inhibition, % at 5.96 µM; actives 1.1% (n = 300,000); AID 1974;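 active means inhibition above the campaign mean inhibition plus 3 SD, cut at about 35% in these data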;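 further: 0% = GSTO1-1 with DMSO and 100% = wells lacking GSTO1-1 enzyme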
# Target sequence (P78417 whole entry, looked up): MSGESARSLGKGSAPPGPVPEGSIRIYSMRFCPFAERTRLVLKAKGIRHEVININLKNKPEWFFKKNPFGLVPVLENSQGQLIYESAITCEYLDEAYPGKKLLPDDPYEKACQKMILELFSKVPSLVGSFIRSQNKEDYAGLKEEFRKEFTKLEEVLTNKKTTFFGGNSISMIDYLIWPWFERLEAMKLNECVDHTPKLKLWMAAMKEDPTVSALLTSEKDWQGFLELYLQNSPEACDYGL
# PME-1 primary = PME-1 (human) inhibition; Q9Y570; recombinant PME-1, FP-Rh probe fluorescence polarization; inhibition, % at 5.9 µM; actives 0.53% (n = 320,000);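 active means inhibition above the campaign mean of all compounds plus 3 SD, cut at about 26% in these data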;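 further: competitive labeling of PME-1 active site by serine hydrolase directed probe; 0% = PME-1 with DMSO and 100% = wells lacking PME-1 enzyme; inhibitors block probe labeling so polarization falls and inhibition rises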
# Fam108B inh = blocks mouse Fam108B hydrolase in RBBP9 counter-screen; inhibition, % at 9.51 µM; actives 0.33% (n = 300,000); recombinant Fam108B, FP-Rh probe fluorescence polarization; AID 1947;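 active means inhibition above the screen mean inhibition plus 3 SD, computed separately per campaign, cut at about 18% in these data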;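 further: inhibitors lower polarization as less probe binds the enzyme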
# PAD4 inh = inhibitors of human PAD4 | Q9UM07 | AID 485272 | inhibition, % at 6.36 µM | actives 0.41% (n = 330,000) | recombinant PAD4, RCA probe fluorescence polarization;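 active means percent inhibition above a cutoff equal to the mean of all tested compounds plus 3 SD, cut at about 15% in these data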;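 further: 0% = PAD4 with RCA probe and DMSO and 100% = probe without PAD4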
# LYPLA2 counter = blocks human lysophospholipase 2, a PME1 counter-screen | O95372 | recombinant LYPLA2, FP-Rh probe fluorescence polarization | inhibition, % at 5.9 µM | actives 0.38% (n = 320,000) | AID 2177;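 active means inhibition above the screen-wide mean plus 3 SD, limit set per campaign, cut at about 26% in these data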;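 further: 0% = LYPLA2 with DMSO and 100% = wells lacking LYPLA2 enzyme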
# Target sequence (O95372 whole entry, looked up): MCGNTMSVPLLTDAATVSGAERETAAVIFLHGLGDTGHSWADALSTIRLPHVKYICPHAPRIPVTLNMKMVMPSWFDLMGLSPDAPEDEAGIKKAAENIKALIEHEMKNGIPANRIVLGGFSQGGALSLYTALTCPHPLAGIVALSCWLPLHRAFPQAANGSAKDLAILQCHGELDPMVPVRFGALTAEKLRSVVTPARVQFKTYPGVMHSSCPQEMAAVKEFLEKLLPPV
# GSTO1 confirm = GSTO1 (human) inhibition, confirmation | inhibition, % at 5.96 µM | recombinant GSTO1, probe fluorescence polarization | shares compounds with GSTO1 inh | actives 54% (n = 2,400);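 active means inhibition above the primary screen's cutoff, its mean inhibition plus 3 SD, cut at about 35% in these data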;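 further: loss of polarization as inhibitors block binding of rhodamine sulfonate ester activity probe; 0% = GSTO1 with DMSO and 100% = wells lacking GSTO1 enzyme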
# GSTO1 recomb ABPP = inhibitors of recombinant human GSTO1. AID 463110. actives 30% (n = 130). inhibition, % at 1 µM. shares compounds with GSTO1 inh. gel ABPP SE-Rh probe fluorescence;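 active means inhibition of the enzyme GSTO1 above about 75%, limit read from the data; inactive means inhibition below that limit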
# * marks the source's active call; other numbers are inactive results; · = no result shown. A selection: hits, their analogues and other compounds. The true share with any hit is near 1.8%.
SMILES,LYPLA1 counter,GSTO1 inh,PME-1 primary,Fam108B inh,PAD4 inh,LYPLA2 counter,GSTO1 confirm,others
O=C(OCCNC(=O)c1ccc2ccccc2n1)c1ccc(F)cc1,0.4,-0.9,1.1,2.7,-7.0,-0.4,·,
O=C(N/N=C/c1sc(N2CCOCC2)nc1-c1ccccc1)c1ccccc1Cl,1.2,3.7,-0.2,5.0,-1.8,5.1,·,
O=C(O)c1ccc(N/N=C/C(Br)=C/c2ccccc2)cc1,0.0,64.4*,4.1,9.3,1.6,2.8,64.7*,
CN(C)CCNS(=O)(=O)c1ccc(N2CCc3ccccc32)c([N+](=O)[O-])c1,5.7,8.9,4.8,0.1,1.4,7.9,·,
COc1ccc(-n2ncc3c2CC(C)(C)CC3NC(=O)c2ccnn2C)cc1 (stereo unspecified),4.3,1.0,-2.0,-2.3,-0.6,-3.4,·,
CCOC(=O)c1c2c3c(cccc3[nH]c1=O)C(=O)c1ccccc1-2,1.5,6.2,8.7,2.6,-4.4,6.7,·,
O=C(COC(=O)c1ccc([N+](=O)[O-])s1)NC(=O)NCc1ccccc1,3.3,50.6*,8.7,7.3,-3.3,18.6,16.8,
Cc1cc(=O)[nH]c(N/N=C/c2ccc(O)c(O)c2)n1,-5.1,42.1*,-10.0,-6.7,-0.3,-7.9,6.8,
O=C1COc2ccc(C(=O)NCc3ccc4c(c3)OCO4)cc2N1,0.3,43.3*,4.3,1.2,-0.3,-0.6,32.5,
CC(C)(C)C(=O)NC(c1ccccc1)c1c(O)ccc2ccccc12 (stereo unspecified),1.0,52.7*,4.1,2.4,-4.5,0.6,6.2,
O=C(c1cccc(NS(=O)(=O)c2ccc(F)c(F)c2)c1)N1CCN(Cc2ccccc2)CC1,4.4,2.4,1.2,-6.2,-2.9,3.6,·,
C[C@H](CO)N1C[C@H](C)[C@@H](CN(C)Cc2ccc(C(=O)O)cc2)Oc2ccc(NC(=O)Cn3cnnn3)cc2C1=O,·,·,·,·,-1.7,·,·,
CC(=O)Oc1cc2cccc(OC(C)=O)c(=O)c2c(OC(C)=O)c1OC(C)=O,-3.8,67.0*,6.0,4.9,-3.8,-0.8,54.7*,
COc1cccc(C(=O)OCC(=O)NC(C)CCc2ccccc2)c1O (stereo unspecified),3.3,4.3,13.2,1.7,-0.2,-6.5,·,
CC12CCC(C(=O)NNc3ccccc3)(C(=O)C1=O)C2(C)C (stereo unspecified),2.5,-6.8,1.5,-2.8,-1.6,-2.2,·,
Cc1ccccc1C(=O)NC1CCN(CC(=O)NC2CCCCC2)CC1,-0.1,0.7,-5.8,0.1,-1.1,0.7,·,
COc1ccc(N(C(=O)CCl)C(C(=O)NCCc2ccccc2)c2cccs2)cc1Cl (stereo unspecified),2.6,89.2*,1.9,-3.3,9.8,1.7,90.5*,GSTO1 recomb ABPP=92.0*
O=C(CCl)Nc1c2c(nn1-c1ccccc1)CSC2,-3.2,97.9*,-0.6,-3.0,1.3,-2.3,98.0*,
Nc1nnc(SCc2ccccc2F)n1-c1ccccc1,-1.9,7.0,-6.5,-2.4,-4.9,-4.0,·,
Cc1ccc(Cl)cc1N1CCN(S(=O)(=O)c2cnc[nH]2)CC1,-3.1,2.0,0.0,-2.3,-3.7,-2.6,·,
C#CCOCCOCCOCCNc1nc(N2CCN(C(=O)Cn3cc(CCCCN)nn3)CC2)nc(N2CCN(C(=O)[C@H](CCCCN)n3cc(CCCC)nn3)CC2)n1,2.2,59.6*,2.1,4.2,-2.1,4.9,1.8,
O=C1CCCC(O)=C1C=Nc1ccc(O)cc1,-5.9,60.1*,-6.6,-2.5,-7.4,0.9,2.4,
O=C(N/N=C/c1ccc(-c2ccccc2[N+](=O)[O-])o1)c1cccnc1,3.5,50.7*,4.4,3.7,4.7,6.0,7.1,
CC(C)OCCCNC1=C(Cl)C(=O)c2ccccc2C1=O,-1.6,63.9*,-0.2,-1.5,-10.9,-5.2,8.9,
COc1ccccc1C1CC(=O)NC(C)=C1C(=O)OCC(C)C (stereo unspecified),-1.9,-2.6,5.8,2.2,-1.9,4.1,·,
SMILES,LYPLA1 counter,GSTO1 inh,PME-1 primary,Fam108B inh,PAD4 inh,LYPLA2 counter,GSTO1 confirm,others
Cc1nc(C2CCC3C4CCC5=CC(=O)CC[C@]5(C)C4CC[C@]23C)cs1 (stereo partly specified),-1.4,-9.1,0.5,-2.0,-6.3,-0.2,·,
CC(C)c1onc(C(=O)NCc2cccs2)c1[N+](=O)[O-],-2.2,40.6*,-6.9,0.2,0.8,1.3,33.4,
CC(=O)c1cccc(N(C(=O)c2cnccn2)C(C(=O)NCc2ccccc2)c2ccco2)c1 (stereo unspecified),0.5,-7.6,1.7,-0.6,-5.4,1.2,·,
Nc1c(C(=O)OCC2CCCO2)c2nc3ccccc3nc2n1C1CCCCC1 (stereo unspecified),-1.5,67.3*,2.1,-0.4,-14.3,-3.7,12.9,
CCOc1ccc(N(C)c2ccc(/C=C3/SC(=S)NC3=O)cc2)cc1,-9.6,-0.7,-6.0,3.1,-28.2,-4.1,·,
CCOC(=O)c1ccc(NC(=O)Nc2ccc(OC)c(OC)c2)cc1,-11.2,-2.2,25.8,7.0,-0.6,-0.7,·,
COc1cccc(C2NC(=O)c3sc(=S)n(-c4ccccc4)c3N2)c1 (stereo unspecified),1.6,0.1,1.4,-4.3,4.0,6.3,·,
O=C1CC(N2CCC(c3nc4ccccc4o3)CC2)C(=O)N1 (stereo unspecified),1.1,-5.1,2.7,0.8,0.2,-3.3,·,
CCCCC[n+]1ccn(C2=C([O-])c3ccccc3C(=O)/C2=N\S(=O)(=O)c2ccc(Cl)cc2)c1,-1.4,65.6*,-1.9,0.0,-3.9,0.6,27.6,
O=Cc1ccc(O)c(O)c1,-0.9,3.6,-1.8,-5.4,2.7,-2.1,·,
COc1ccc(S(=O)(=O)Nc2c(O)ccc3ccccc23)cc1OC,-4.3,44.8*,-5.3,-3.2,-17.1,-5.5,7.6,
O=C(Nc1ccc(Cl)cn1)c1ccc(COc2ccccc2Br)o1,-6.3,62.9*,-17.5,-11.8,1.2,-7.6,3.0,
COc1cccc(-c2nnn(CC(=O)N3CCCCC3)n2)c1,2.0,0.9,-3.0,-4.9,-1.7,7.6,·,
O=C1/C(=N\S(=O)(=O)c2cccs2)C([n+]2cccc(Cc3ccccc3)c2)=C([O-])c2ccccc21,3.0,87.0*,1.9,3.5,5.4,-16.7,83.1*,
COc1ccc(S(=O)(=O)N2CCOCC2)cc1NC(=O)CN1CCN(C)CC1,3.2,37.7*,2.9,2.4,-3.3,1.5,4.3,
COC(=O)CCCC1=CC2=CC(=O)C(C)(OC(=O)CCc3ccccc3)C(=O)C2=CO1 (stereo unspecified),3.7,13.8,3.9,-6.2,6.5,-8.7,·,
CC(OC(=O)c1ccc([N+](=O)[O-])s1)C(=O)Nc1ncc(Cl)cc1Cl (stereo unspecified),-1.0,46.4*,-7.8,2.9,-4.2,-3.8,9.7,
Nc1nnc2c(n1)CCCC2,1.2,66.8*,8.0,0.6,8.8,6.0,10.1,
O=C(CCl)N=c1sccn1Cc1ccc(Cl)cc1Cl,-6.9,75.9*,0.8,-4.1,1.1,-5.5,90.8*,
c1ccc(CSc2nc3ccccc3[nH]2)cc1,-1.0,5.8,-15.2,-6.8,-7.4,-7.0,·,
